Bioassay records: PubChem BioAssay, National Center for Advancing Translational Sciences (NCATS)
TCR act: T cell receptor activation; Potency, µM (highest dose often 9.22 µM), actives largely listed as activators; primary human leukocytes, anti-CD3, IL-2 HTRF, 48 h; 330,000 tested, under 10 active
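HTRF read-out of IL-2 secretion: europium cryptate donor excited at 320nm, d2 acceptor emission at 665nm. Cells were primary human leukocytes incubated 48 hr with compounds and a-CD3 beads, supplying TCR signal only.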
TRb SRC2 PPI: disrupts binding of human TR beta to SRC2. TRbeta-SRC2 peptide binding, fluorescence polarization; receptor liganded with 1 µM T3. Potency, µM (doses to about 106 µM), hits mostly inhibitors. 280,000 compounds, 0.065% hits; note: nearly all actives have a fitted effect of over 50% in size
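Each compound concentration gave % activity, normalized to unbound and bound Texas Red SRC2 controls, from polarization read after 5 hr ambient incubation with T3-loaded human TRb LBD.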
TR SRC2 fluor cs: alters Texas Red total fluorescence, flagging assay interference | TRb/SRC2 Texas Red total fluorescence interference | Potency, µM (series often up to 106 µM) | 280,000 compounds, 0.29% hits; active = well fitted curve in either direction with a large enough effect; inconclusive = small, poorly fitted or top-dose-only effect
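Human TRb ligand-binding domain at 0.6 uM with 20 nM Texas Red SRC2 peptide in Tris buffer containing 1 uM T3 and 5% DMSO, incubated with compound 5 h at ambient temperature. Total fluorescence (555/632 nm) calculated as parallel + 2 × perpendicular.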
TSHR antagonist: human thyrotropin receptor antagonism; P16473; TSHR-expressing cells, TSH-stimulated cAMP HTRF, 2 h; stronger effect = lower value; activity change, negative = inhibition, % at 11.5 µM; 330,000 compounds, 0.2% hits; AID 504810;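 active = activity change below a set negative limit, meaning inhibition stronger than a set level, cut at about -70% in these data; inconclusive = activity change between two set negative limits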
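Freshly harvested TSHR cells receive pin-tooled compound, then EC80 TSH at 4nM final. After 2 hours at 37 deg C, antibody in lysis buffer and cAMP-d2 are added; 30 minutes at ambient temperature precede the HTRF read.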
NPSR antagonist: blocks cAMP signaling of the human neuropeptide S receptor; Q6W5P4; CHO-NPSR cells, cAMP TR-FRET, antagonist mode; Potency, µM (doses to about 38.3 µM), usual class: inhibitors; 220,000 compounds, 1% hits; AID 1461; note: nearly all actives have a fitted effect of over 50% in size
Target sequence (Q6W5P4 whole entry, looked up): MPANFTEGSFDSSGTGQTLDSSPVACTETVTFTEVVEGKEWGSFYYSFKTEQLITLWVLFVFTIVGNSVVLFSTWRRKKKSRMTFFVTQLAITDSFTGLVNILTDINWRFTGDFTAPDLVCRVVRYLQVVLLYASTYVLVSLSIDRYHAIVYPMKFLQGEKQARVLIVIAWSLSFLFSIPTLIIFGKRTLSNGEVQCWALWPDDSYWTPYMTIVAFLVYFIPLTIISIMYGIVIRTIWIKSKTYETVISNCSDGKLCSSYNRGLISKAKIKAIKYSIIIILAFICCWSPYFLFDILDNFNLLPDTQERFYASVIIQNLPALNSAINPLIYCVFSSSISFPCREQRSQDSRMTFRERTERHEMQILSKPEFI
FBPA coupling cs: coupling enzyme interference in Giardia aldolase counter-screen; coupling enzyme system counterscreen, AmpLite Red fluorescence; activity change, negative = inhibition, % at 58.2 µM, hits read low; 290,000 compounds, 0.67% hits; in the data active = activity change below about -30%
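Counterscreen lacking aldolase: glyceraldehyde-3-phosphate coupling-enzyme reagent preincubated 10 min at RT with compound (at 57.5 uM final), then substrate/coupling system with AmpLite Red added; fluorescence read at 525/598 nm after 20 min RT.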
Numbers stand for hits; . = inactive; ? = inconclusive; / = not tested or not shown; [ ] = dose if it differs, or a comment. Sampled rows, rich in hits. Any-hit rate of the full collection: about 1%. Unless noted, calls come from the whole dose curve; as a rule, active = well fitted curve in the direction sought with a large enough effect; inconclusive = small, poorly fitted or top-dose-only effect, or another doubt; inactive = no such curve, though single readings can be large; an effect the other way counts as inactive or inconclusive.

SMILES | TCR act | TRb SRC2 PPI | TR SRC2 fluor cs | TSHR antagonist | NPSR antagonist | FBPA coupling cs
C=CC(=O)OCCOCC(CC)(COCCOC(=O)C=C)COCCOC(=O)C=C | / | ? | . | / | / | /
COc1ccc(CN2CCNC(=O)C2CC(=O)N2CCCCO2)cc1OC (configuration not stated) | . | . | . | . | . | -30
CCn1nnc2cc(C(=O)Nc3cccc(C)c3C)ccc21 | / | . | . | / | / | /
CCN(CC)CCN(C(=O)c1ccco1)c1nc2c(C)cccc2s1 | / | . | . | / | / | /
COc1ccc(-c2nc(C)c(CCNC(=O)c3ccccc3Br)s2)cc1OC | / | . | . | / | / | /
COc1cc(CN2CCNC(=O)C2CC(=O)N2CCCCO2)cc(OC)c1 (configuration not stated) | . | . | . | . | . | .
COC(=O)c1ccc(-c2noc(CN(C)CCC3CCCCO3)n2)cc1 (configuration not stated) | . | . | . | ? | ? | -55
COc1cc(C(C#N)N2CCOCC2)ccc1O (configuration not stated) | . | . | . | . | . | -35
CCc1ccccc1NC(=O)c1sc(-n2nc(C)c(Cc3ccc4c(c3)OCO4)c2C)nc1C | / | . | . | / | / | /
CC(C)c1ccc(C2CC(=O)N3CN(C)CSC3=C2C#N)cc1 (configuration not stated) | . | . | . | . | . | .
Cc1cccc(Nc2nc(N)c([N+](=O)[O-])c(NCCO)n2)c1 | . | . | . | . | . | .
Cc1nc2ccccc2c(=O)n1/N=C/c1ccccc1 | . | . | . | . | . | .
CCc1ccc(CNC(=O)c2ccc(-n3c(C)cc4c3CCC(C)C4)cc2)cc1 (configuration not stated) | / | . | . | / | / | /
C=C(C)CN(CC)c1nc(N)c(C#N)c(CC#N)c1C#N | . | . | . | . | . | .
COc1ccccc1CNS(=O)(=O)c1ccc2c(c1)CC(C)N2C(=O)C1CC1 (configuration not stated) | . | / | / | . | / | .
O=C(NCc1ccco1)Nc1ccc2nsnc2c1 | . | . | . | . | . | -38
CC(=O)N(C)C1=C(N2CCOCC2)C(=O)c2ccccc2C1=O | . | . | . | . | . | -56
Cc1cn(S(=O)(=O)c2ccc(Br)c3ccccc23)cn1 | / | . | . | . | 1µM | .
O=C(CCC(=O)Nc1ccccc1)N/N=C/c1ccc2c(c1)OCO2 | . | / | / | . | / | /
O=C(Nc1ccc(N2CCOCC2)cc1)Nc1ccc2nc(-c3ccco3)c(-c3ccco3)nc2c1 | . | . | . | . | . | .
Cc1cccc(CNC(=O)C2CCN(S(=O)(=O)c3ccc4c(c3)CCCN4C(=O)C3CCC3)CC2)c1 | / | . | . | / | / | /
Cc1c(C)c2c(c(C)c1O)CC[C@@](C)(C(=O)O)O2 | / | . | . | / | / | -34
CN(C(=O)c1nc(-c2cccc(F)c2)n2c1CCCCC2)c1ccccc1F | / | . | . | / | / | /
Cc1ccc(S(=O)(=O)N2CCc3cc(C(=O)Nc4c(C)cccc4C(C)C)ccc32)cc1 | / | . | . | / | / | /
CCCC(=O)NC1=C(Cl)C(=O)c2ccccc2C1=O | . | / | / | / | / | /
SMILES | TCR act | TRb SRC2 PPI | TR SRC2 fluor cs | TSHR antagonist | NPSR antagonist | FBPA coupling cs
Cc1ccc(-c2ccc(/C=N/NC(N)=S)o2)cc1 | . | . | . | . | 6.3µM | .
O=[N+]([O-])c1ccc(O)c2ncccc12 | . | . | . | . | . | -35
O=C(O)CCCNc1cc(N2CCN(C(=O)c3ccco3)CC2)c2noc3c2c1C(=O)c1ccccc1-3 | . | / | / | . | / | .
NC(=S)N/N=C/c1ccc(-c2ccccc2)o1 | . | . | . | . | . | .
Cc1cccc2cc(CN(Cc3ccco3)C(c3nnnn3CCc3ccccc3)C(C)C)c(=O)[nH]c12 (configuration not stated) | . | . | . | . | 13µM | .
CN(C)c1ncc(C2=C(Cl)C(=O)C(N3CCCC3)=C(Cl)C2=O)s1 | . | / | / | / | / | /
CCOC(=O)c1ccccc1NS(=O)(=O)c1ccccc1 | / | . | . | . | . | .
S=c1nc(SCc2ccccc2)[nH]c2ccccc12 | . | . | . | . | 10µM | .
COC(=O)/C(=C\c1ccc(O)cc1)c1nc2ccccc2[nH]1 | . | . | . | . | . | .
NC(Cc1ccc(O)c(O)c1)C(=O)O (configuration not stated) | / | . | . | / | / | -30
Oc1ccc(/C=N/N2CCCCC2)c(O)c1O | . | / | / | . | / | -53.0
CCN(C(=S)Nc1cc(S(=O)(=O)N2CCOCC2)ccc1Cl)c1cccc2ccccc12 | . | . | . | . | . | -93
O=c1/c(=C/c2ccccn2)sc2nc3ccccc3n12 | . | . | . | . | . | .
CCOC(=O)CN1C(=O)S/C(=C/c2ccc(N3CCCCC3)o2)C1=O | . | . | . | . | . | .
CCCCCc1ccc(OCCC[n+]2ccccc2)c(CCCCC)c1 | . | 71µM | . | . | . | .
N#Cc1ccc(NC(=O)c2nc(-c3ccccc3)n(-c3ccccc3)n2)cc1 | . | . | . | . | ? | -38
CN=c1scc(C)n1/N=C/c1ccc(O)c(O)c1O | . | . | . | . | . | -59
CCCN1C(=O)/C(=C/c2c(N3CCNC(=O)C3CC(=O)OCC)nc3c(C)cccn3c2=O)SC1=S (configuration not stated) | . | . | . | . | 13µM | .
N#C/C(C(N)=O)=c1/ccc2c(c1)N1C3=C(CCCC3)CC3CCCCC31N=2 (configuration not stated) | . | . | . | . | 10µM | .
Cc1ccc(C(=O)C2=C(O)C(=O)N(c3ncccn3)C2c2ccccc2F)o1 (configuration not stated) | . | / | / | -111 | / | /
COc1ccccc1N1C(=O)N(C(C)=O)C2C1Nc1ccccc1N2C (configuration not stated) | . | . | . | / | . | -40
O=C(NCc1ccccc1)C(=O)NCC(c1ccc2c(c1)OCO2)N1CCOCC1 (configuration not stated) | / | . | . | / | / | /
C/C(=N\NC(=O)COc1ccccc1-c1ccccc1)c1ccccn1 | . | . | . | . | 7.9µM | .
CCOc1ccc2nc(N3CCCC(C(=O)NCCc4ccc(Cl)cc4)C3)sc2c1 (configuration not stated) | / | . | . | / | / | /
O=S(=O)(Nc1cccc(-c2ccc(N3CCCCCC3)nn2)c1)c1ccc(F)cc1 | . | . | . | -83 | / | .
COc1ccccc1-c1noc(-c2ccc(NCc3cccnc3)c([N+](=O)[O-])c2)n1 | / | . | . | / | / | /
